Measured values as given in PubChem BioAssay AID2314 (National Center for Advancing Translational Sciences (NCATS), 2010).
The whole screen tested about 300,000 compounds, of which about 37,000 (12%) were called active. Only a selection was taken, and actives are over-represented in it overall. Values without a mark were called inactive. Cut-off read from the data, not from the text of the source: active = max response mostly above about 13% (no sharp cut-off); inactive = mostly below about 14%.

Test: Cycloheximide Counterscreen for Small Molecule Inhibitors of Shiga Toxin; note: read at 38.3 µM for the half of the compounds with a filed dose; 0% is about no effect
Conditions: cell reporter, cycloheximide protein synthesis inhibition counterscreen; stronger effect = higher value

Compound	max response
O=S(=O)(Nc1ccc2[nH]ncc2c1)c1ccccc1Cl	-3.76%
O=C(Nc1ccccc1C(F)(F)F)c1cc(-c2ccc(O)cc2)on1	37.9% (active)
COC(=O)c1cc(C)sc1NC(=O)CC1Nc2ccccc2NC1=O (centres undefined)	22.8% (active)
CCc1nnc(NC(=O)CSc2nnnn2-c2cccc(C(C)=O)c2)s1	-0.713%
O=C(O)c1ccc2c(c1)C(=O)N(c1ccc(/C=C/C(=O)c3ccccc3)cc1)C2=O	46.6% (active)
COc1ccc(Cl)cc1NC(=O)CN(C)C(=O)CCCc1c[nH]c2ccccc12	-3.1%
CCCCNC(=O)c1ccccc1NC(=O)C1=C(C)OCCS1	1.86%
CCOc1ccc(OCCSc2nc3ccccc3n2CC(=O)O)cc1	-2.45%
COc1ccc(NC(=O)c2cn(-c3ccccc3)nc2SC)cc1	15.2% (active)
Cn1c(=O)n(C)c2cc(S(=O)(=O)Nc3ccc(F)cc3)ccc21	1.27%
CC(=O)N1c2ccc(S(=O)(=O)NCCC(=O)N(C)C3CCCCC3)cc2CC1C (centres undefined)	10.2%
CCCNC(=O)OC[C@H]1O[C@H](CCO/N=C/[C@@H](NS(=O)(=O)c2ccc(C)cc2)[C@H](C)/C=C/CC(=O)OC)C=C[C@@H]1Oc1ccc(OC)cc1	-2.36%
CC(=O)Nc1ccc(-c2csc(NC=C3C(=O)OC(C)(C)OC3=O)n2)cc1	19.8%
N#CCC(=O)N/N=C/c1ccc(SCC(=O)Nc2ccccc2)o1	2.34%
COc1cc(CO)ccc1OCC(=O)Nc1cccc2ccccc12	-2.19%
Cc1ccccc1CSc1nnc(-c2cccnc2)n1N	16.2%
Cc1ccc(N/N=C2\COC(C)(C)CC2=O)cc1	73.1% (active)
Cc1nn(CC(=O)NC2CCCCC2)c(=O)c2cccn12	10.6%
COc1ccc(C(=O)NC2CCN(C(=S)NCCc3ccccc3)CC2)cc1	-2.31%
O=C(Nc1cccc(-c2cscn2)c1)C1CCN(Cc2ccsc2)CC1	-0.646%
COc1ccc(CNC(=O)CSc2n[nH]c(N)n2)cc1OC	-3.7%
COc1ccccc1C(=O)NNC(=O)c1ccc(NC(=O)c2ccccc2)cc1	-2.29%
CC(C)c1nc2sc3c(c2c(=O)n1N)CC(C)(C)OC3	11.6%
Cc1c(NC(=O)CSCc2ccccc2)cccc1C(=O)O	10.7%

Compound	max response
O=C(NCc1ccco1)/C(=C/c1cccc([N+](=O)[O-])c1)NC(=O)c1ccco1	1.87%
CCN(CCCNC(=O)c1ccc2c(c1)NC(=O)CN2C)c1cccc(C)c1	-2.58%
COc1ccc(S(=O)(=O)N2CCOC2CNC(=O)C(=O)NCc2ccncc2)cc1OC (centres undefined)	-2.13%
COC(=O)[C@@H]1CC(O)CN1C(=O)C12CC3CC(CC(C3)C1)C2 (some centres undefined)	-8.25%
O=C(Nc1ccc(Cl)cn1)Nc1cccs1	47.7% (active)
CCC1(CC)NC(=O)N(Cc2nc3ccccc3s2)C1=O	19.8% (active)
COc1ccc(C(=O)NNC(=O)c2cnccn2)cc1[N+](=O)[O-]	1.13%
O=C(N/N=C\c1cc(Br)c(Br)o1)C1COc2ccccc2O1 (centres undefined)	9.2%
Cc1ccccc1CNC(=O)CCC(=O)N1Cc2ccccc2Oc2ncccc21	-2.36%
C/C(=N\NC(=O)c1cc(-c2ccc(O)cc2)nc2ccccc12)c1cccnc1	17%
C/C(=N\NC(=O)c1ccoc1C)c1ccccc1O	18.7% (active)
CCCCn1c(=O)c(CCC(=O)OCC(=O)Nc2ccc(C)c(Cl)c2)nc2ccccc21	-1.67%
CCOCCCNC(=O)C1(O)c2cc(Br)ccc2NC(=O)N1c1ccc(C)c(C)c1 (centres undefined)	-2.74%
O=C(NCc1ccccc1)C(=O)NCC1OCCN1S(=O)(=O)c1ccc(Br)cc1 (centres undefined)	9.31%
Cc1ccc(Cn2ncc3c4sc(C)cc4n(C)c3c2=O)c(C)c1	5.87%
Cc1sc2ncn(CC(=O)NCCCC(=O)N3CCN(c4ccccc4F)CC3)c(=O)c2c1C	-3.83%
CC(=O)N/N=C(\C)c1ccc(Br)cc1Br	-2.79%
COc1ccc(Nc2nc(-c3cccnc3)nc3ccccc23)cn1	-4.67%
COc1ccc(C(=O)Nc2ccc3c(c2)OCO3)cc1OC	57.2% (active)
CCC(Cc1ccccc1)NS(=O)(=O)c1ccc2c(c1)NC(=O)CS2 (centres undefined)	0.995%
CCOC(=O)C1(Cc2ccccc2C)CCCN(S(C)(=O)=O)C1 (centres undefined)	2.45%
C[C@@H]1C(c2ccc(F)cc2)=NN(c2ccc(Br)cc2)[C@H]1C(=O)N1CCOC1=O	-1.82%
Fc1ccccc1/C=C1\CCCC2=C1Nc1ncnn1C2c1ccccc1F (centres undefined)	-5.33%
C[C@@H]1CC[C@@]2(OC1)O[C@H]1C[C@H]3[C@@H]4CC=C5C[C@@H](O)[C@H](O)C[C@]5(C)C4CC[C@]3(C)[C@H]1[C@@H]2C (some centres undefined)	-6.07%

Compound	max response
COc1cc2ccccc2cc1C(=O)N(CCN(C)C)c1nc2c(F)cccc2s1	-3.64%
CSCC[C@H](NC(=O)N1CCn2c1nc1ccccc12)C(=O)NC1CCCCC1	19.4%
COc1ccccc1CN(C)c1nnnn1-c1ccccc1	-3.28%
CC(=O)Nc1ccc(S(=O)(=O)N2CCC(C(=O)NC3CC3)CC2)cc1	-6.68%
O=C(c1ccc2c(c1)OCO2)N1CCN(C(=O)c2ccco2)CC1	-3.05%
COC(=O)c1sccc1N/N=C(\C)c1ccc(F)c(Cl)c1	7.97%
c1ccc(CN2CCC(N=C3NN=C(c4ccc5c(c4)OCCO5)CS3)CC2)cc1	32.2% (active)
CCc1ccc(OCC(O)CN2CCN(CCO)CC2)cc1 (centres undefined)	-1.22%
CCCC(=O)Nc1nc2ccc(NC(=O)c3c(F)c(F)c(OC)c(F)c3F)cc2s1	-1.72%
COc1ccnc2c1c(=O)n(Cc1cccc(F)c1)c(=O)n2C	6.46%
CN1CCC(CN)(N2CCN(c3ccccc3)CC2)CC1	-3.21%
CCn1c(=S)sc2c(=O)n(CC(=O)Nc3ccc(OC)cc3)c(C)nc21	-0.488%
COc1cc(CO)c(C2(CO)CCCC2)cc1OC	-4.97%
O=C(CSc1nc2ncccc2[nH]1)Nc1ccc2c(c1)OCCO2	25.8% (active)
Cc1ccc2[nH]c3c(=O)n(CC(=O)NCCc4ccc(Cl)cc4)ncc3c2c1	4.22%
COc1cccc(NC(=O)CCc2nnc3ccc(N4CCC(C)CC4)nn23)c1	-5.83%
Cc1cccc(C(=O)Nc2ccc(C(=O)/C=C/c3cccs3)cc2)c1	76% (active)
CCn1cc(CN2CCC(C(=O)Nc3cccc(-c4cccc(Cl)c4)c3)CC2)cn1	-10.1%
COc1cc(C(=S)N2CCOCC2)cc(OC)c1OC(=O)c1ccc([N+](=O)[O-])cc1[N+](=O)[O-]	3.8%
CCNC(=O)N1c2ccccc2Sc2ccccc21	-0.857%
Cc1nn(C)c(C)c1Sc1ccccc1N	1.39%
CC(C)(C)n1nc2c(c1NC(=O)c1cc3ccccc3o1)CSC2	9.15%
CCOC(=O)c1c(NC(=O)c2ccc(N3CCOCC3)c([N+](=O)[O-])c2)sc(C)c1C	1.25%
COc1ccc(/C=C/C(=O)Nc2ccc(C34CC5CC(CC(O)(C5)C3)C4)cc2)cc1OC	36.8% (active)

Compound	max response
CC(NC(=O)c1cc(=O)[nH]c2ccccc12)c1ccc(F)cc1F (centres undefined)	-4.29%
Nc1ccccc1C(=O)NC1CCCCNC1=O (centres undefined)	-3.17%
Cc1oc2cc([N+](=O)[O-])c(O)c([N+](=O)[O-])c2c1C(=O)c1ccc(Br)cc1	-7.47%
CCCCCCn1cc(C(=O)O)c(=O)c2cc(F)c(N3CCCCC3)cc21	-0.584%
CCCc1cc(=O)[nH]c(SCC(=O)Nc2sc3c(c2C#N)CCCC3)n1	-1.28%
CN(C(=O)c1cccc([N+](=O)[O-])c1)c1ccccc1C(=O)NCc1ccccc1	-2.25%
COc1ccc(OC)c(-c2csc(-c3cccs3)n2)c1	30.2%
COc1ccc2c(c1)N(C)/C(=C1/SC(=S)N(NC(C)=O)C1=O)S2	5.97%
CC(=O)c1cccc(NC(=S)N2CCN(S(C)(=O)=O)CC2)c1	3.24%
COc1ccc(CCN2C(=O)C(C)=C(C)C2=O)cc1OC	1.83%
Cc1ccc(Oc2ccc(N)cc2)cc1	14.2% (active)
O=C(Nc1cccc(NC(=O)c2cccc(F)c2)c1)c1ccccc1	9.34%
COC(=O)COc1ccc2c(=O)c(Oc3ccccc3Br)coc2c1	1.67%
COc1ccc(C(=O)Nc2ccccc2C(=O)N/N=C/c2ccccc2OC)cc1	17.9%
CCc1cccc(CC)c1NC(=S)Nc1ccc2cn[nH]c2c1	-0.951%
COc1ccccc1OCCOc1ccc(/C=N/n2cnnc2)cc1	-5.27%
Cc1ccc(C(=O)NC(=S)Nc2ccc(N3CCOCC3)cc2)cc1	13.6%
Cc1ccc2nc(-c3ccncc3)cc(C(=O)Nc3ccc4c(c3)OCCO4)c2c1	7.28%
CCOC(=O)/C(C#N)=C/c1ccc(OCC(=O)Nc2ccccc2)c(OC)c1	22.6% (active)
COC(=O)CSc1nc2ccccc2c(=O)n1Cc1ccccc1	12.7%
COC(=O)c1sccc1NC(=O)COc1ccc(Cl)cc1	18% (active)
Cc1cc2oc(=O)cc(-c3ccccc3)c2c(C)c1/C=C/c1ccc(F)cc1	11.8%
